# Bioassay records: PubChem, National Center for Advancing Translational Sciences (NCATS)
# PI5P4K alpha inh: blocks human PI5P4K alpha kinase activity; max response, %; P48426; PI5P4Kalpha enzyme, ADP-Glo luminescence, 60 min; stronger effect = lower value; 330,000 tested, 1.2% active; active = max response of -50% or lower; inconclusive = between -30% and -50%; inactive = -30% or higher; note: value at the top dose of about 77 µM
#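 ADP-Glo luminescence end-point after a 60 min room-temperature kinase reaction. PI5P4Kalpha and substrate in HEPES pH 7.4 buffer with EGTA, 0.1% CHAPS and 5% DMSO; ATP at 5 microM final.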
# BAZ2B block: BAZ2B (human) inhibition; Q9UIF8; AlphaScreen BAZ2B-H3K14Ac peptide displacement; Potency, µM (titrated, usually from 114 µM), most hits filed as inhibitors; 360,000 tested, 4.4% active; AID 504333; note: nearly all actives have a fitted effect of over 60% in size
#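 Complex of BAZ2B and biotin-H3K14Ac (50 nM apiece) forms over 30 min at RT, then faces library compounds up to 110 uM for another 30 min; AlphaScreen beads added, 20 min dark incubation, luminescence read.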
# HP1b chromo inh: blocks HP1-beta chromodomain binding to methylated histone tails; P83916; AlphaScreen HP1-beta / biotin-H3K9me3 peptide binding; Potency, µM (top dose mostly 114 µM), actives largely listed as inhibitors; 390,000 tested, 0.56% active; note: nearly all actives have a fitted effect of over 70% in size
#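 AlphaScreen: HP1-beta (50 nM) preformed 30 min with biotin-H3(1-18)K9me3 peptide (50 nM) in PBS pH 7.4, 0.01% Tween-20. Compound added for 30 min at RT, then streptavidin donor/nickel chelate acceptor beads (10 ug/mL) for 30 min.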
# JMJD2A Tudor inh: JMJD2A Tudor domain (human) inhibition; Potency, µM (titrated, usually from 114 µM), actives largely listed as inhibitors; AlphaScreen JMJD2A-Tudor / H3K4me3 peptide binding; 390,000 tested, 4.4% active; note: nearly all actives have a fitted effect of over 50% in size
# PLK1 PBD block: PLK1 (human) polo-box domain binding inhibition; Potency, µM, most hits filed as inhibitors; AID 720504; Plk1 PBD binding of FITC phosphopeptide, fluorescence polarization; 360,000 tested, 2.8% active; note: series mostly up to about 57 µM; nearly all actives have a fitted effect of over 65% in size
# Target sequence (P53350 whole entry, looked up, the tested form may be a part): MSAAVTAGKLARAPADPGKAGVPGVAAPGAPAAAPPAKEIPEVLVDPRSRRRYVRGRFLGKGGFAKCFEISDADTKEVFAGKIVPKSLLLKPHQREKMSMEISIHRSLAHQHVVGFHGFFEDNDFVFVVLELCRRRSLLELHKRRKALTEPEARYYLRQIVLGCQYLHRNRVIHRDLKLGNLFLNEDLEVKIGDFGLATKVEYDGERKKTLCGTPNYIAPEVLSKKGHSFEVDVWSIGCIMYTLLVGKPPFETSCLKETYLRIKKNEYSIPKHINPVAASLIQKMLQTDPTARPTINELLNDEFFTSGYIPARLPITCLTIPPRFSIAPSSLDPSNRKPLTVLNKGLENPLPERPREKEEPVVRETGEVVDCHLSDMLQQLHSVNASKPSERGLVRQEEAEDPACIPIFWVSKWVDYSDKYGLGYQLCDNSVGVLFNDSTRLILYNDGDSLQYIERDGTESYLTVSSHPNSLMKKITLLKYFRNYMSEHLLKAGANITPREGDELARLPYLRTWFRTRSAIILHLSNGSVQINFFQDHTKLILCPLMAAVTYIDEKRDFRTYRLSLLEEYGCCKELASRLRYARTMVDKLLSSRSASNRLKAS
# G9a block: blocks human histone lysine methyltransferase G9a | Q96KQ7 | G9a H3K9 monomethylation, AlphaScreen, 2 h | Potency, µM (titrated, usually from 102 µM), most hits filed as inhibitors | 350,000 tested, 8.8% active; note: nearly all actives have a fitted effect of over 75% in size
#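 Quantitative HTS format: methyltransferase activity on a biotin-tagged H3K9 peptide is measured by AlphaScreen, using a rabbit anti-monomethyl-H3K9 antibody with streptavidin donor and anti-IgG acceptor beads. Final levels are 20 nM enzyme, 500 nM peptide, 20 uM SAM; 2 h RT.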
# Numbers stand for hits; . = inactive; ? = inconclusive; / = no result given; [ ] = remark or other dose. A selection: hits, their analogues and other compounds. The true share with any hit is near 12%. Unless noted, calls come from the whole dose curve; as a rule, active = well fitted curve in the direction sought with a large enough effect; inconclusive = small, poorly fitted or top-dose-only effect, or another doubt; inactive = no such curve, though single readings can be large; an effect the other way counts as inactive or inconclusive.
SMILES,PI5P4K alpha inh,BAZ2B block,HP1b chromo inh,JMJD2A Tudor inh,PLK1 PBD block,G9a block
O=C(Nc1ccc2nc3n(c(=O)c2c1)CCCC3)c1cccnc1Cl,.,/,.,?,18.9µM,/
COc1ccc(C(c2c(C)[nH][nH]c2=O)c2c(C)[nH][nH]c2=O)cc1Br,.,.,.,.,24µM,?
C[C@@H]1CN([C@H](C)CO)C(=O)CCCn2nncc2CO[C@@H]1CN(C)S(=O)(=O)c1cccs1,.,/,/,/,.,/
O=C(NCc1cccc(C(F)(F)F)c1)c1csc(COCCO)n1,.,/,/,/,.,/
Brc1cc2c(cc1Br)OCCOCCOCCOCCO2,?,.,.,8.91µM,4.23µM,.
Cc1ccc(-c2cc(C(=O)Oc3ccc(C#N)cc3)no2)cc1,/,.,.,.,/,.
Cc1ccc(-c2csc(NC(=O)C3CSC4(C)CCC(=O)N34)n2)cc1 (configuration not stated),.,79.4µM,.,.,.,.[0.501 µM]
COc1ccc(N2CCN(Cc3csc(C)c3-c3ccc(C)cc3)CC2)cc1,.,28µM,35µM,13µM,.,11µM
COc1ccccc1N=Cc1c(C)[nH]n(-c2ccc(C)cc2C)c1=O,.,.,?,?,.,50µM
Fc1cccc(F)c1/C=N/NC(=S)Nc1cccnc1,.,.,.,.,.,.
COc1cccc(N=Nc2ccc(O)c3ncccc23)c1,.,7.9µM,?,18µM,.,10µM
O=C(NC(=S)Nc1cccnc1Cl)c1ccco1,?,.,?,.,27µM,56µM
N[C@H]1CONC1=O,.,/,.,.,.,?
CCc1c(C(=O)NNC(=S)Nc2ccc(S(=O)(=O)Nc3ncccn3)cc2)csc1C,.,.,.,.,.,20µM
O=C(Nc1nc2ccccc2s1)c1ccc2sc([C@H]3C[C@H](O)[C@@H](CO)O3)nc2c1,.,/,/,/,.,/
CCOc1ccc(-c2nc(CSCC(=O)N3CCN(c4cccc(OC)c4)CC3)c(C)o2)cc1,.,?,?,56.2µM,.,?
Cc1ccc([N+](=O)[O-])cc1S(=O)(=O)NCCc1c(C)[nH]c2ccccc12,.,50µM,.,?,.,?
O=C(NC1(C(F)(F)F)Oc2ccccc2O1)N1CCCC1,.,.,.,?,.,6.3µM
COc1cc(/C=C/C(=O)O)cc(S(=O)(=O)Nc2ccc3nc(SC)sc3c2)c1OC,.,/,.,.,.,39.8µM
Cc1cccc(-c2noc(CN(C(=O)c3ccc4c(c3)OCO4)C(C)C)n2)c1,.,.,.,.[11.4 µM],27µM,.[2.33 µM]
CCNC(=O)C1(C)CCN1C(=O)CCc1cccc(Cl)c1 (configuration not stated),.,/,/,/,.,/
COc1ccc(C(=O)Nc2ccc3c(c2)nc2n3CCSC2)cc1,/,.,.,.,.,50.1µM
Cc1nc2nc(SCC(=O)NCCCN3CCCC(C)C3)nn2c(C)c1Cc1ccccc1Cl (configuration not stated),.,.,.,.,.,.
O=C(CNS(=O)(=O)c1ccc(F)cc1)Nc1ccc(C(F)(F)F)cc1,/,.,.,.,.,.
CCOc1ccc(NC(=O)CN(C)C(=O)c2ccc(N3CCCCCC3)c([N+](=O)[O-])c2)cc1OCC,.,?,.,50µM,.,.[2.33 µM]
SMILES,PI5P4K alpha inh,BAZ2B block,HP1b chromo inh,JMJD2A Tudor inh,PLK1 PBD block,G9a block
CCc1cc(-c2n[nH]c(=S)n2-c2ccccc2C)cs1,/,.,.,35.5µM,.,1.78µM
O=[N+]([O-])c1ccc(CNc2cccc(Cl)c2)s1,.,?,.,?,.,45µM
Cn1c(=O)n(C)c2cc(N3CCOCC3)c(NS(=O)(=O)c3ccc(Br)cc3)cc21,/,50µM,.,.,/,?
Cc1cc(=O)[nH]c(N/N=C/C2=C(N3CCOCC3)C(=C\c3ccc(Cl)cc3)/CC2)n1,?,.,.,.,?,7.9µM
O=C(CCN1CCN(S(=O)(=O)c2cccc([N+](=O)[O-])c2)CC1)Nc1ccccc1F,.,.,.,?,27µM,.
CC(C)C(=O)N/N=C/c1ccc(OCc2ccccc2)cc1,.,.,.,.,.,.
Cc1cccc(C(CC(=O)N2CCCCC2)c2ccccc2)c1O (configuration not stated),.,.,.,.,.,/
Cc1cc(C)n2[nH]c(=O)c(N=Nc3ccccc3)c2n1,.,?,.,?,.,7.9µM
Cc1cc(=O)[nH]c(N/N=C/c2ccc(O)c(O)c2)n1,.,.,.,2.8µM,.,.
COc1ccc(-c2cnc3c(NC=O)cc(-c4ccccc4OC)cn23)cc1OC,?,/,/,/,.,/
O=C(Nc1cc(N2CCCCC2)ncn1)c1ccc(F)cc1,.,.,.,.,29.9µM,.
COc1ccc2nc(NC(=O)C3CSC4(C)CCC(=O)N34)sc2c1 (configuration not stated),.,.,.,.,.,?
CCCCCCCCCCCCCCCCCC(=O)OC[C@@H](O)[C@H]1OC[C@H](O)[C@H]1O,/,/,/,/,/,.
COc1ccc(C2CC(=O)c3cc(-c4nc(-c5cccc([N+](=O)[O-])c5)cs4)c(=O)n(-c4ccc(C)c(C)c4)c3C2)cc1 (configuration not stated),/,.,.,.,/,11µM
CCCCN1CCc2nc(Nc3ccc(OC)cc3OC)ncc2C1,/,?,.,?,/,.
Nc1ncnc2nc(SCC(=O)Nc3ccccc3F)[nH]c12,.,.,.,.,.,.
C=CCNS(=O)(=O)c1cccc(C(C)=O)c1,.,.,.,.,.,.
CCOC(=O)c1c(C)oc2ncnc(Nc3cc(C)cc(C)c3)c12,/,.,.,.,/,.
CCOCCCNC(=O)CN1C(=O)c2c(c3ccccc3n2C)C1c1ccc(OC)cc1 (configuration not stated),/,?,.,.,/,.
COc1ccc(NC(=O)c2cc3c(s2)-c2c(C)cccc2OC3)c(OC)c1,/,.,.,.,/,.
CCOC(=O)CSc1nc2ccc(N)cc2s1,.,.,.,.,.,32µM
COC(=O)c1ccc(NC(=S)NC(=O)C2CCC2)cc1,.,.,.,.,.,79µM
COc1ccc(Cl)cc1-c1n[nH]c(=S)o1,-75,.,.,.,.,?
COC(C(=O)N/N=C(\C)CC(=O)Nc1ccc(N(C)C)cc1)c1ccccc1 (configuration not stated),.,.,.,.,.,16µM
C/C(=N\Nc1ccc(Cl)cc1)c1ccncc1,.,?,.,?,.,?
Cc1cc(/C=N/n2cnnc2)c(O)c([N+](=O)[O-])c1,.,?,.,.,.,.
CN1CCN(C(=O)C[C@H]2CC[C@H]3[C@@H](COC[C@@H](O)CN3Cc3cccc(F)c3)O2)CC1,.,/,/,/,.,/
